The source of these data is PubChem BioAssay (NCI).

Some test systems named below: K-562 leukemia; MALME-3M melanoma; MDA-MB-231 breast; RXF 393 renal; SF-268 CNS; SF-295 CNS; SF-539 CNS; UACC-257 melanoma; M14 melanoma; HCT-15 colon; HT29 colon; SNB-75 CNS; SNB-19 CNS; U251 CNS; PC-3 prostate; SK-MEL-5 melanoma; UACC-62 melanoma; LOX IMVI melanoma; SK-MEL-28 melanoma; SK-MEL-2 melanoma.
Test in all cases: NCI-60 one-dose screen, 48 h (100 = growth as untreated, 0 = no growth, -100 = all killed)
What all share (conditions): 10 µM

Structures are written as SMILES. This is part of a sample that, as a whole, favours compounds with a hit. Of some 83,000 tested, about 20% had one in any assay.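 Growth was measured after 48 h exposure to one concentration of compound in 96-well plates. Values under 10 count as active.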 Unmarked numbers belong to inactive results. Calls of active or inactive are those of the source.

On to `N#CCCN1C/C(=C/c2ccc(Cl)cc2)C(=O)/C(=C/c2ccc(Cl)cc2)C1`, for which the growth in the test with K-562 leukemia is 3.1% (active); in the test on MALME-3M melanoma, -52.8% (active); in the test on MDA-MB-231 breast it was -18.5% (active); with RXF 393 renal, -94.3% (active); in the test on SF-268 CNS it was -38.6% (active); in the test with SF-295 CNS it was -22.3% (active). For the same molecule, the growth in the test with SF-539 CNS is -50% (active); in the test on UACC-257 melanoma, -53.4% (active); in the test on M14 melanoma it was -44.1% (active); in the test with HCT-15 colon, 2.04% (active); in the test with HT29 colon, -36.1% (active); with SNB-75 CNS, 11.6%. Further, the growth is -28% (active) in the test with SNB-19 CNS; -95.3% (active) with U251 CNS; -39.6% (active) in the test with PC-3 prostate; -60.6% (active) with SK-MEL-5 melanoma; -66.1% (active) with UACC-62 melanoma; -80.4% (active) in the test with LOX IMVI melanoma. Further, the figures for the growth in the test on SK-MEL-28 melanoma and in the test with SK-MEL-2 melanoma were -61.4% (active) and 19%, respectively.

On to `O=C(N/N=C/c1ccccc1)C(Oc1ccccc1)c1ccccc1` (stereo not given), for which the growth in the test on K-562 leukemia was 79%; with MALME-3M melanoma, 71.8%; with MDA-MB-231 breast it was 102%; in the test with RXF 393 renal, 100%; in the test on SF-268 CNS, 97.1%; in the test with SF-295 CNS, 93.7%. The growth with SF-539 CNS was 93.7%; in the test on UACC-257 melanoma it was 96.7%; in the test on M14 melanoma, 95.6%; in the test with HCT-15 colon it was 91.9%; in the test on HT29 colon, 100%; with SNB-75 CNS, 83.9%. In addition, the growth was 94.6% with SNB-19 CNS; 106% in the test with U251 CNS; 90.6% in the test with PC-3 prostate; 93.5% in the test on SK-MEL-5 melanoma; 74.9% with UACC-62 melanoma; 90.1% in the test with LOX IMVI melanoma. The values for the growth with SK-MEL-28 melanoma and in the test on SK-MEL-2 melanoma were 93.6% and 120%, respectively.

Regarding `COc1ccc(-c2cc(-c3ccc(N(C)C)cc3)c(C#N)c(N3CCCC3)n2)cc1`, the growth is 69.3% in the test on K-562 leukemia; 122% in the test with MALME-3M melanoma; 64.1% in the test with MDA-MB-231 breast; -2.09% (active) with RXF 393 renal; 96.7% in the test on SF-268 CNS; 93.8% with SF-295 CNS. Moreover, the growth with SF-539 CNS was 88.8%; in the test with UACC-257 melanoma, 88%; in the test on M14 melanoma, 73.3%; in the test on HCT-15 colon, 71.4%; in the test on HT29 colon, 63.2%; with SNB-75 CNS it was 99.7%. The growth in the test on SNB-19 CNS was 90.1%; in the test with U251 CNS, 86%; in the test with PC-3 prostate, 82.2%; in the test with SK-MEL-5 melanoma it was 58.5%; in the test on UACC-62 melanoma, 102%; in the test with LOX IMVI melanoma, 34.2%. Besides, the growth with SK-MEL-28 melanoma is 93.4%; in the test on SK-MEL-2 melanoma, 84%.

Turning to `COc1ccc(OC)c(/C=C/c2nc(SC)n(-c3ccc(Cl)cc3)n2)c1`, the growth is 30.7% in the test with K-562 leukemia; 44.8% in the test on MALME-3M melanoma; 91.7% in the test with MDA-MB-231 breast; 59.7% in the test with RXF 393 renal; 91.7% in the test with SF-268 CNS; 46.8% in the test on SF-295 CNS. Also, the growth with SF-539 CNS was 88.5%; with UACC-257 melanoma, 87.3%; with M14 melanoma it was 60%; in the test on HCT-15 colon, 58.9%; in the test with HT29 colon, 90.3%; with SNB-75 CNS, 72.1%. For the same molecule, the growth with SNB-19 CNS was 81.4%; in the test on U251 CNS, 78.1%; in the test on PC-3 prostate it was 38.9%; with SK-MEL-5 melanoma, 53.4%; in the test with UACC-62 melanoma it was 49.5%; with LOX IMVI melanoma, 83.3%. Moreover, the growth in the test with SK-MEL-28 melanoma was 85.1%; with SK-MEL-2 melanoma, 88.5%.

With `Cc1c(Cl)cccc1NC(=O)c1sc2nc3c(cc2c1N)C(=O)CCC3`, the growth was 7.09% (active) in the test with K-562 leukemia; 40.1% in the test with MALME-3M melanoma; 12.6% with MDA-MB-231 breast; -16.4% (active) with RXF 393 renal; 37.4% in the test with SF-268 CNS; -8.15% (active) with SF-295 CNS. Moreover, the growth in the test with SF-539 CNS is -40.7% (active); in the test on UACC-257 melanoma it was 48.1%; with M14 melanoma it was 3.72% (active); with HCT-15 colon, 21%; with HT29 colon, 3.09% (active); with SNB-75 CNS, 27%. For the same molecule, the growth in the test with SNB-19 CNS was 45.4%; in the test on U251 CNS, 7.51% (active); in the test on PC-3 prostate, 21.4%; in the test on SK-MEL-5 melanoma, 9.76% (active); in the test on UACC-62 melanoma it was 34.5%; in the test on LOX IMVI melanoma, 33.3%. For the same molecule, the growth in the test on SK-MEL-28 melanoma was 43.7%; in the test on SK-MEL-2 melanoma, 18%.

Regarding `N=C(N)c1ccc(-c2ccc(-c3cccs3)s2)cc1`, the growth with K-562 leukemia is -56% (active); in the test with MALME-3M melanoma, -80.1% (active); with MDA-MB-231 breast, 75.8%; with RXF 393 renal it was 75.8%; in the test on SF-268 CNS, 101%; with SF-295 CNS, 16.4%. In addition, the growth with SF-539 CNS was 89.5%; in the test on UACC-257 melanoma it was 34.6%; in the test on M14 melanoma it was 30.3%; with HCT-15 colon, 0.674% (active); in the test on HT29 colon, -53.8% (active); in the test with SNB-75 CNS, 70.9%. The growth in the test with SNB-19 CNS was 109%; in the test with U251 CNS, -48.5% (active); with PC-3 prostate it was 78%; in the test on SK-MEL-5 melanoma it was 31.4%; in the test with UACC-62 melanoma, 40.4%; with LOX IMVI melanoma it was -81.7% (active). Moreover, the results for the growth in the test on SK-MEL-28 melanoma and in the test on SK-MEL-2 melanoma were 37.7% and 99%, respectively.

For `COC(=O)C1=NNC(=S)N(c2cc(C)[nH]n2)C(=O)C1`, the growth in the test with K-562 leukemia is 93.7%; in the test on MALME-3M melanoma it was 93.2%; with MDA-MB-231 breast, 110%; in the test with RXF 393 renal, 111%; in the test with SF-268 CNS, 102%; with SF-295 CNS, 96.3%. Further, the growth is 102% in the test with SF-539 CNS; 100% with UACC-257 melanoma; 102% in the test with M14 melanoma; 102% in the test with HCT-15 colon; 113% in the test with HT29 colon; 93.9% in the test on SNB-75 CNS. Moreover, the growth in the test on SNB-19 CNS is 98%; in the test with U251 CNS it was 101%; with PC-3 prostate, 99.1%; in the test on SK-MEL-5 melanoma, 101%; with UACC-62 melanoma, 103%; in the test on LOX IMVI melanoma it was 95.9%. In addition, the growth in the test with SK-MEL-28 melanoma was 114%; with SK-MEL-2 melanoma, 100%.

Consider `O=C1Nc2ccccc2C1=NC1CCCCC1`, for which the growth with K-562 leukemia was 100%; in the test with MALME-3M melanoma it was 90.9%; in the test on MDA-MB-231 breast, 103%; in the test on RXF 393 renal, 107%; in the test with SF-268 CNS, 96%; in the test with SF-295 CNS, 98.3%. The growth in the test with SF-539 CNS was 99.7%; with UACC-257 melanoma it was 100%; in the test with M14 melanoma, 106%; in the test with HCT-15 colon, 105%; in the test on HT29 colon, 99.2%; in the test on SNB-75 CNS, 88.1%. For the same molecule, the growth with SNB-19 CNS is 111%; with U251 CNS, 101%; in the test on PC-3 prostate, 94%; in the test on SK-MEL-5 melanoma, 94.3%; in the test on UACC-62 melanoma it was 105%; in the test on LOX IMVI melanoma it was 87.5%. Further, the growth in the test on SK-MEL-28 melanoma was 115%; with SK-MEL-2 melanoma, 88.6%.
